Values joined by “and” are separate entries in the source; they are usually repeats but may differ in a detail not shown here. Identical values can stand only once. Results filed as inconclusive are left out. Active and inactive are the calls of the source. Calls follow the shape of the dose curve; as a rule, active = well fitted curve in the direction sought with a large enough effect; inconclusive = small, poorly fitted or top-dose-only effect, or another doubt; inactive = no such curve, though single readings can be large; an effect the other way counts as inactive or inconclusive.
Assays:
[1] = P-glycoprotein substrates identified in KB-8-5-11 adenocarcinoma cell line, qHTS therapeutic library screen (AID 1346987); also: nearly all actives have a fitted effect of over 65% in size; also: potency is read from the fitted curve at half-maximal effect
Outline: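 In this qHTS, P-gp-rich KB-8-5-11 cells received library compounds across a concentration range. Viability was quantified by luminescence after 72 h at 37 degree C.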

[2] = NS1 protein of Zika virus - qHTS assay to identify small molecule inhibitors in human HEK 293 cells (AID 1347053);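 also: series mostly up to about 46 µM; plate controls were infected untreated cells for no effect and uninfected cells for full effect; nearly all actives have a fitted effect of over 55% in size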
Outline: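 TR-FRET signal from two anti-ZIKV NS1 antibodies quantified NS1 in HEK 293 cells 24 h after MR766 infection at MOI = 0.5; compounds were added 1 h before virus. Uninfected cells and infected cells defined the NS1 normalization range.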

[3] = qHTS of pediatric cancer cell lines to identify multiple opportunities for drug repurposing: Primary screen for TC32 cells (AID 1347089); also: nearly all actives have a fitted effect of over 60% in size; also: potency is read from the fitted curve at half-maximal effect; as to activity change, negative = cytotoxic: % is scaled to controls: 0 for no effect and ±100 for the full control effect
Outline: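 Luminescent ATP read-out (CellTiter-Glo) of metabolically active TC32 cells after 48 h exposure. Concentration-response curves came from 11-point (MIPE, 0.78 nM–46 µM) or 8-point (NPC, 0.59 nM–46 µM) primary titrations; follow-up used 11 points.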

[4] = qHTS of pediatric cancer cell lines to identify multiple opportunities for drug repurposing: Primary screen for DAOY cells (AID 1347090);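 also: series mostly up to about 46 µM; plate controls were DMSO for no effect and bortezomib for full effect; nearly all actives have a fitted effect of over 55% in size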
Outline: (§1)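 Cell viability, CellTiter-Glo luminescence; 500-1,000 cells/well, 8- or 11-point titration, 48 h compound exposure at 37 degrees C, 5% CO2. Controls: DMSO neutral, bortezomib 2.3 µM final as positive.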

[5] = qHTS of pediatric cancer cell lines to identify multiple opportunities for drug repurposing: Primary screen for A673 cells (AID 1347092); also: nearly all actives have a fitted effect of over 45% in size; also: potency is read from the fitted curve at half-maximal effect; as to activity change, negative = cytotoxic: % is scaled to controls: 0 for no effect and ±100 for the full control effect
Outline: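 Cell viability of A673 measured by CellTiter-Glo ATP luminescence after 48 hours compound exposure. Dilution series spanned 0.78 nM to 46 µM (MIPE, 11-point) or 0.59 nM to 46 µM (NPC, 8-point); bortezomib 2.3 uM positive control.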

[6] = qHTS of pediatric cancer cell lines to identify multiple opportunities for drug repurposing: Primary screen for SK-N-MC cells (AID 1347093); also: potency is read from the fitted curve at half-maximal effect;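 as to activity change, negative = cytotoxic: series mostly up to about 46 µM; plate controls were DMSO neutral control for no effect and bortezomib for full effect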
Outline: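 Metabolically active cells were quantified by ATP-dependent luminescence (CellTiter-Glo, 15 min at room temperature) following 48 h treatment. Cells had been plated at 500-1,000 per well and settled for 5 h beforehand.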

[7] = qHTS of pediatric cancer cell lines to identify multiple opportunities for drug repurposing: Primary screen for BT-37 cells (AID 1347094); also: potency is read from the fitted curve at half-maximal effect;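 as to activity change, negative = cytotoxic: series mostly up to about 57 µM; plate controls were DMSO for no effect and bortezomib for full effect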
Outline: (§2)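 Phenotypic viability qHTS, 48 h compound exposure, CellTiter-Glo luminescence read-out; multi-concentration dosing so that potency and efficacy derive directly from the primary screen's curves.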

[8] = qHTS of pediatric cancer cell lines to identify multiple opportunities for drug repurposing: Primary screen for NB-EBc1 cells (AID 1347095);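 also: plate controls were DMSO neutral control for no effect and bortezomib for full effect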
Outline: as §2

[9] = qHTS of pediatric cancer cell lines to identify multiple opportunities for drug repurposing: Primary screen for U-2 OS cells (AID 1347096);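 also: plate controls were DMSO wells for no effect and bortezomib positive control wells for full effect; nearly all actives have a fitted effect of over 50% in size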
Outline: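 Cells (500-1,000/well) rested 5 h, then received compounds for 48 h; metabolically active cells were measured by CellTiter-Glo luminescence. Final concentrations spanned up to 46 µM (MIPE, 11-point) or 0.59 nM-46 µM (NPC, 8-point) in primary screens, 11-point in follow-ups.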

[10] = qHTS of pediatric cancer cell lines to identify multiple opportunities for drug repurposing: Primary screen for SJ-GBM2 cells (AID 1347091);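 also: plate controls were DMSO neutral control for no effect and bortezomib for full effect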
Outline: as §1

COc1ccc(S(=O)(=O)Nc2nnc(CC(C)C)s2)cc1
inactive: Potency [1] | Potency [2] | Potency [3] | Potency [4] | Potency [5] | Potency [6] | Potency [7] | Potency [8] | Potency [9]

CC(=O)Oc1c(C)c(C)c2c(c1C)CC[C@@](C)(CCC[C@H](C)CCC[C@H](C)CCCC(C)C)O2
inactive: Potency [1] | Potency [2] | Potency [3] | Potency [4] | Potency [5] | Potency [6] | Potency [7] | Potency [8] | Potency [9]

O=S(=O)(O)c1cc(I)c(O)c2ncccc12
inactive: Potency [1] | Potency [2] | Potency [3] | Potency [4] | Potency [5] | Potency [6] | Potency [7] | Potency [8] | Potency [9]

CC(=O)Nc1ccc(/C=N/NC(N)=S)cc1
inactive: Potency [1] | Potency [2] | Potency [3] | Potency [4] | Potency [7] | Potency [8] | Potency [9]

CC(=O)CCC(=O)O
inactive: Potency [1] | Potency [2] | Potency [3] | Potency [4] | Potency [5] | Potency [7] | Potency [8] | Potency [9]

NCCNCCNCCNCCN
inactive: Potency [1] | activity change, negative = inhibition [2] -10.7% [at 9.2 µM] | activity change, negative = cytotoxic [3] 6.7% [at 9.17 µM] | activity change, negative = cytotoxic [4] -7.74% [at 9.22 µM] | activity change, negative = cytotoxic [5] 0.711% [at 9.22 µM] | activity change, negative = cytotoxic [6] -17.1% [at 9.22 µM] | activity change, negative = cytotoxic [7] 7.77% [at 11.5 µM] | activity change, negative = cytotoxic [8] 2.04% [at 9.22 µM] | activity change, negative = cytotoxic [9] -3.22% [at 9.22 µM]

CCOC(CN1CCN(CC(C)C(=O)c2ccccc2)CC1)c1ccccc1 (stereo not drawn)
inactive: Potency [1] | Potency [2] | Potency [3] | Potency [4] | Potency [5] | Potency [6] | Potency [7] | Potency [8] | Potency [9]

C[C@@H](O)[C@H](N)C(=O)O
inactive: Potency [1] | Potency [2] | Potency [3] | Potency [4] | Potency [5] | Potency [7] | Potency [8] | Potency [9]

CCCCC(CC)COC(=O)c1ccccc1O (stereo not drawn)
inactive: Potency [1] | Potency [2] | Potency [3] | Potency [4] | Potency [5] | Potency [6] | Potency [7] | Potency [8] | Potency [9]

CC(=O)NC(Cc1ccccc1)C(=O)O (stereo not drawn)
inactive: Potency [1] | Potency [2] | Potency [3] | Potency [4] | Potency [7] | Potency [8] | Potency [9]

CC(COc1ccccc1)NC(C)C(O)c1ccc(O)cc1 (stereo not drawn)
inactive: Potency [1] | Potency [2] | Potency [3] | Potency [4] | Potency [5] | Potency [6] | Potency [7] | Potency [8] | Potency [9]

O=c1cc[nH]c(=O)[nH]1
inactive: Potency [1] | Potency [2] | Potency [3] | Potency [4] | Potency [5] | Potency [7] | Potency [8] | Potency [9]

NC(=O)NC(=O)Cc1ccccc1
inactive: Potency [1] | Potency [2] | Potency [3] | Potency [4] | Potency [5] | Potency [6] | Potency [7] | Potency [8] | Potency [9]

CC[C@@]1(c2ccccc2)NC(=O)N(C)C1=O
inactive: Potency [1] | Potency [2] | Potency [3] | Potency [4] | Potency [5] | Potency [7] | Potency [8] | Potency [9]

CC1(C)CO[C@@H](CC(=O)O)CN1
inactive: Potency [1] | Potency [2] | Potency [3] | Potency [10] | Potency [5] | Potency [7] | Potency [8] | Potency [9]

C[C@H]1O[C@H](O[C@H]2[C@H](O)[C@@H](O)[C@@H](O[C@H]3[C@H](O)[C@@H](O)[C@H](O)O[C@@H]3CO)O[C@@H]2CO)[C@H](O)[C@@H](O)[C@@H]1N[C@H]1C=C(CO)[C@@H](O)[C@H](O)[C@H]1O
inactive: Potency [1] | Potency [2] | Potency [3] | Potency [10] | Potency [5] | Potency [7] | Potency [8] | Potency [9]

CN1[C@@H]2CC[C@H]1CC(OC(=O)C(O)c1ccccc1)C2 (stereo partly drawn)
inactive: Potency [1] | Potency [2] | Potency [3] | Potency [10] | Potency [5] | Potency [6] | Potency [7] | Potency [8] | Potency [9]

Cc1cc2c(cc1S(N)(=O)=O)S(=O)(=O)CCC2
inactive: Potency [1] | Potency [2] | Potency [3] | Potency [10] | Potency [5] | Potency [6] | Potency [7] | Potency [8] | Potency [9]

O=c1cc[nH]c(=S)[nH]1
inactive: Potency [1] | Potency [2] | Potency [3] | Potency [10] | Potency [7] | Potency [8] | Potency [9]
active: Potency [5] 0.001 µM | Potency [6] 2.66 µM

COc1cc(C(=O)N2CCOCC2)cc(OC)c1OC
inactive: Potency [1] | Potency [2] | Potency [3] | Potency [10] | Potency [5] | Potency [6] | Potency [7] | Potency [8] | Potency [9]

N[C@H]1C(O)O[C@H](CO)[C@@H](O)[C@@H]1O (stereo partly drawn)
inactive: Potency [1] | Potency [2] | Potency [3] | Potency [10] | Potency [5] | Potency [6] | Potency [7] | Potency [8] | Potency [9]

COc1cc(C)c(Cc2cnc(N)nc2N)cc1OC
active: Potency [6] 11.9 µM
inactive: Potency [1] | Potency [2] | Potency [3] | Potency [5] | Potency [7] | Potency [8] | Potency [9]

Cn1c(=O)c2c(ncn2CC2OCCO2)n(C)c1=O
inactive: Potency [1] | Potency [2] | Potency [3] | Potency [6] | Potency [7] | Potency [8] | Potency [9]

CCOc1nc2cccc(C(=O)O)c2n1Cc1ccc(-c2ccccc2-c2nn[nH]n2)cc1
inactive: Potency [1] | Potency [2] | Potency [3] | Potency [10] | Potency [7] | Potency [8] | Potency [9]

O=C(CCCN1CCN(c2ccccn2)CC1)c1ccc(F)cc1
inactive: Potency [1] | Potency [2] | Potency [3] | Potency [10] | Potency [7] | Potency [8]

NCCNCCNCCN
inactive: Potency [1] | Potency [2] | Potency [3] | Potency [10] | Potency [6] | Potency [7] | Potency [8] | Potency [9]

CC(=O)Oc1ccc(C2(c3ccc(OC(C)=O)cc3)C(=O)Nc3ccccc32)cc1
inactive: Potency [1] | Potency [2] | Potency [3] | Potency [10] | Potency [5] | Potency [7] | Potency [8] | Potency [9]

O=C(O)c1ccccc1O
inactive: Potency [1] | Potency [2] | Potency [3] | Potency [5] | Potency [7] | Potency [8] | Potency [9]

NC(CSCC(=O)O)C(=O)O (stereo not drawn)
inactive: Potency [1] | Potency [2] | Potency [3] | Potency [10] | Potency [5] | Potency [6] | Potency [7] | Potency [8] | Potency [9]

CCCCOc1cc(C(=O)OCCN(CC)CC)ccc1N
inactive: Potency [1] | Potency [2] | Potency [3] | Potency [10] | Potency [5] | Potency [6] | Potency [7] | Potency [8] | Potency [9]

C[C@]12CC[C@@H]3c4ccc(O)cc4CC[C@H]3[C@@H]1CC[C@@H]2OC(=O)CCC1CCCC1
active: Potency [1] 6.51 µM and 8.2 µM
inactive: Potency [2] | Potency [3] | Potency [5] | Potency [6]

Cc1ncc([N+](=O)[O-])n1CC(O)CCl (stereo not drawn)
inactive: Potency [1] | Potency [2] | Potency [3] | Potency [10] | Potency [5] | Potency [6] | Potency [7] | Potency [8] | Potency [9]

O=C(O)COc1nn(Cc2ccccc2)c2ccccc12
inactive: Potency [1] | Potency [2] | Potency [3] | Potency [5] | Potency [6] | Potency [7] | Potency [8] | Potency [9]

COc1ccc2cc1Oc1ccc(cc1)C[C@H]1c3c(cc4c(c3Oc3cc5c(cc3OC)CCN(C)[C@@H]5C2)OCO4)CCN1C
inactive: Potency [4]
active: Potency [1] 20.6 µM | Potency [6] 15 µM | Potency [7] 17.4 µM

COc1ccc2cc1Oc1cc3c(cc1OC)CC[N+](C)(C)[C@H]3Cc1ccc(cc1)Oc1c(OC)c(OC)cc3c1[C@@H](C2)[N+](C)(C)CC3
inactive: Potency [1] | Potency [2] | Potency [3] | Potency [10] | Potency [5] | Potency [6] | Potency [7] | Potency [8] | Potency [9]

CC[N+](CC)(CC)CCOc1ccc(/C=C/c2ccccc2)cc1
inactive: Potency [1] | Potency [2] | Potency [9]
active: Potency [3] 21 µM | Potency [6] 5.96 µM | Potency [7] 15.5 µM

CC(O)CN(CCN(CC(C)O)CC(C)O)CC(C)O (stereo not drawn)
inactive: Potency [1] | Potency [2] | Potency [3] | Potency [10] | Potency [5] | Potency [6] | Potency [7] | Potency [8] | Potency [9]

CC1(C)[C@@H]2CC[C@@]1(C)C(=O)C2
inactive: Potency [1] | Potency [2] | Potency [3] | Potency [10] | Potency [6] | Potency [7] | Potency [8] | Potency [9]

[Cl][In]([Cl])[Cl]
inactive: Potency [1] | Potency [2] | Potency [4] | Potency [8] | Potency [9]

O=c1cc(CO)occ1O
inactive: Potency [1] | Potency [2] | Potency [3] | Potency [10] | Potency [6] | Potency [7] | Potency [8] | Potency [9]

OCC(CO)N[C@H]1C[C@](O)(CO)[C@@H](O)[C@H](O)[C@H]1O
inactive: Potency [1] | Potency [2] | Potency [3] | Potency [6] | Potency [7] | Potency [8] | Potency [9]

CC12CCC(CC1)C(C)(C)O2
inactive: Potency [1] | Potency [2] | Potency [3] | Potency [10] | Potency [5] | Potency [7] | Potency [8] | Potency [9]

O=C(O)Cc1sc(-c2ccccc2)nc1-c1ccc(Cl)cc1
inactive: Potency [1] | Potency [2] | Potency [3] | Potency [10] | Potency [5] | Potency [6] | Potency [7] | Potency [8] | Potency [9]

Source: PubChem BioAssay (NCATS)
